Measured values as given in the supplement of paper PMC12282887.
± gives the standard deviation of the averaged measurements.

What was measured:
Experiment in all cases: promoter activity interaction Z-score (Lux/OD deviation from empty-vector control); higher = stronger promoter induction by the compound
[1] = test system: E. coli BW25113 acrABp lux reporter
Procedure, shortened: (§1)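 Reporter strains of E. coli BW25113 grew at 37°C in 40 µl LB Lennox in 384-well plates. Readings of OD600 and luminescence were taken every 30 min over 12 h, integrated over 0–8 h (wild type) or 1–9 h (deletion strains), and wells below 10% of the median growth value were excluded. Scores are Z-transformed residuals of growth-normalised luminescence from a fit against a control.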

[2] = test system: E. coli BW25113 micFp lux reporter
Procedure, shortened: as §1

[3] = test system: E. coli BW25113 ompFp lux reporter
Procedure, shortened: as §1

[4] = test system: E. coli BW25113 robp lux reporter
Procedure, shortened: as §1

[5] = test system: E. coli BW25113 soxSp lux reporter
Procedure, shortened: as §1

[6] = test system: E. coli BW25113 tolCp lux reporter
Procedure, shortened: as §1

[7] = 2.4 µg/ml, genetic background: wild type
[8] = 2.4 µg/ml, genetic background: ΔmarA
[9] = 2.4 µg/ml, genetic background: Δrob
[10] = 2.4 µg/ml, genetic background: ΔsoxS
[11] = 4.8 µg/ml, genetic background: wild type
[12] = 4.8 µg/ml, genetic background: ΔmarA
[13] = 4.8 µg/ml, genetic background: Δrob
[14] = 4.8 µg/ml, genetic background: ΔsoxS
[15] = 9.5 µg/ml, genetic background: wild type
[16] = 9.5 µg/ml, genetic background: ΔmarA
[17] = 9.5 µg/ml, genetic background: Δrob
[18] = 9.5 µg/ml, genetic background: ΔsoxS
[19] = 19 µg/ml, genetic background: wild type
[20] = 19 µg/ml, genetic background: ΔmarA
[21] = 19 µg/ml, genetic background: Δrob
[22] = 19 µg/ml, genetic background: ΔsoxS

`CO[C@@H]1[C@@H](OC(N)=O)[C@@H](O)[C@H](Oc2ccc3c(O)c(NC(=O)c4ccc(O)c(CC=C(C)C)c4)c(=O)oc3c2C)OC1(C)C` [Novobiocin] was tested, and the “promoter activity interaction Z-score” value [1, 7] was 0.244 ± 0.011, the “promoter activity interaction Z-score” value [1, 8] was -0.347 ± 1.3 and the “promoter activity interaction Z-score” value [1, 9] was 0.848 ± 0.4. For the same compound, the “promoter activity interaction Z-score” value [1, 10] was 0.546 ± 0.036, the “promoter activity interaction Z-score” value [1, 11] was 0.442 ± 0.43 and the “promoter activity interaction Z-score” value [1, 12] was 0.136 ± 0.95. The “promoter activity interaction Z-score” value [1, 13] was 1.49 ± 0.32, the “promoter activity interaction Z-score” value [1, 14] was 0.39 ± 0.16 and the “promoter activity interaction Z-score” value [1, 15] was 0.927 ± 0.17. For the same compound, the “promoter activity interaction Z-score” value [1, 16] was -0.164 ± 0.91, the “promoter activity interaction Z-score” value [1, 17] was 1.06 ± 0.42 and the “promoter activity interaction Z-score” value [1, 18] was 1.16 ± 0.38. For the same compound, the “promoter activity interaction Z-score” value [1, 19] was 2.99 ± 1.6, the “promoter activity interaction Z-score” value [1, 20] was 0.0115 and the “promoter activity interaction Z-score” value [1, 21] was 10.3 ± 1.3. The “promoter activity interaction Z-score” value [1, 22] was 4.62 ± 1.6, the “promoter activity interaction Z-score” value [2, 7] was -0.408 ± 0.09 and the “promoter activity interaction Z-score” value [2, 8] was 0.0296 ± 0.17. For the same compound, the “promoter activity interaction Z-score” value [2, 9] was 0.145 ± 0.073, the “promoter activity interaction Z-score” value [2, 10] was -0.147 ± 0.056 and the “promoter activity interaction Z-score” value [2, 11] was 0.134 ± 0.14. For the same compound, the “promoter activity interaction Z-score” value [2, 12] was 0.213 ± 0.017, the “promoter activity interaction Z-score” value [2, 13] was 0.0635 ± 0.05 and the “promoter activity interaction Z-score” value [2, 14] was -0.119 ± 0.12. For the same compound, the “promoter activity interaction Z-score” value [2, 15] was 0.284 ± 0.49, the “promoter activity interaction Z-score” value [2, 16] was 0.421 ± 0.17 and the “promoter activity interaction Z-score” value [2, 17] was 0.245 ± 0.24. For the same compound, the “promoter activity interaction Z-score” value [2, 18] was 0.14 ± 0.16, the “promoter activity interaction Z-score” value [2, 19] was 1.5406 ± 0.00073 and the “promoter activity interaction Z-score” value [2, 20] was 0.113 ± 0.18. The “promoter activity interaction Z-score” value [2, 21] was -0.174 ± 0.2, the “promoter activity interaction Z-score” value [2, 22] was 1.4 ± 0.62 and the “promoter activity interaction Z-score” value [3, 7] was 0.0673 ± 0.21. For the same compound, the “promoter activity interaction Z-score” value [3, 8] was -0.291 ± 0.042, the “promoter activity interaction Z-score” value [3, 9] was 0.21 ± 0.083 and the “promoter activity interaction Z-score” value [3, 10] was -0.226 ± 0.19. The “promoter activity interaction Z-score” value [3, 11] was 0.318 ± 0.29, the “promoter activity interaction Z-score” value [3, 12] was -0.339 ± 0.52 and the “promoter activity interaction Z-score” value [3, 13] was 0.165 ± 0.0019. For the same compound, the “promoter activity interaction Z-score” value [3, 14] was 0.0876 ± 0.53, the “promoter activity interaction Z-score” value [3, 15] was -0.446 ± 0.54 and the “promoter activity interaction Z-score” value [3, 16] was -1.53 ± 0.12. The “promoter activity interaction Z-score” value [3, 17] was -1.13 ± 0.89, the “promoter activity interaction Z-score” value [3, 18] was -0.424 ± 0.61 and the “promoter activity interaction Z-score” value [3, 19] was -1.63 ± 0.2. The “promoter activity interaction Z-score” value [3, 20] was -1.87 ± 0.17, the “promoter activity interaction Z-score” value [3, 21] was -2.05 ± 0.56 and the “promoter activity interaction Z-score” value [3, 22] was -1.87 ± 0.47. For the same compound, the “promoter activity interaction Z-score” value [4, 7] was 0.51 ± 0.35, the “promoter activity interaction Z-score” value [4, 8] was 0.679 ± 0.23 and the “promoter activity interaction Z-score” value [4, 9] was 1.25 ± 0.25. For the same compound, the “promoter activity interaction Z-score” value [4, 10] was 0.985 ± 1.4, the “promoter activity interaction Z-score” value [4, 11] was 1.19 ± 0.16 and the “promoter activity interaction Z-score” value [4, 12] was 1.57 ± 0.17. For the same compound, the “promoter activity interaction Z-score” value [4, 13] was 1.21 ± 0.23, the “promoter activity interaction Z-score” value [4, 14] was 1.76 ± 1.1 and the “promoter activity interaction Z-score” value [4, 15] was 0.92 ± 0.12. For the same compound, the “promoter activity interaction Z-score” value [4, 16] was 1.41 ± 0.34, the “promoter activity interaction Z-score” value [4, 17] was 1.08 ± 0.13 and the “promoter activity interaction Z-score” value [4, 18] was 1.88 ± 0.47. The “promoter activity interaction Z-score” value [4, 19] was 2.49 ± 0.18, the “promoter activity interaction Z-score” value [4, 20] was 2.71 ± 1.5 and the “promoter activity interaction Z-score” value [4, 21] was 2.7 ± 1.2. The “promoter activity interaction Z-score” value [4, 22] was 2.56 ± 1.5, the “promoter activity interaction Z-score” value [5, 7] was -0.136 ± 0.025 and the “promoter activity interaction Z-score” value [5, 8] was -0.0396 ± 0.014. The “promoter activity interaction Z-score” value [5, 9] was 0.132 ± 0.012, the “promoter activity interaction Z-score” value [5, 10] was -0.0347 ± 0.41 and the “promoter activity interaction Z-score” value [5, 11] was 0.0479 ± 0.082. For the same compound, the “promoter activity interaction Z-score” value [5, 12] was -0.0499 ± 0.0013, the “promoter activity interaction Z-score” value [5, 13] was 0.0442 ± 0.016 and the “promoter activity interaction Z-score” value [5, 14] was 0.0803 ± 0.2. For the same compound, the “promoter activity interaction Z-score” value [5, 15] was -0.193 ± 0.16, the “promoter activity interaction Z-score” value [5, 16] was -0.125 ± 0.18 and the “promoter activity interaction Z-score” value [5, 17] was 0.00176 ± 0.065. The “promoter activity interaction Z-score” value [5, 18] was 0.0899 ± 0.22, the “promoter activity interaction Z-score” value [5, 19] was -0.00867 ± 0.13 and the “promoter activity interaction Z-score” value [5, 20] was -0.000878 ± 0.32. The “promoter activity interaction Z-score” value [5, 21] was -0.0162 ± 0.056, the “promoter activity interaction Z-score” value [5, 22] was 0.304 ± 0.35 and the “promoter activity interaction Z-score” value [6, 7] was 0.183 ± 0.43. The “promoter activity interaction Z-score” value [6, 8] was 0.192 ± 0.74, the “promoter activity interaction Z-score” value [6, 9] was 0.95 ± 0.16 and the “promoter activity interaction Z-score” value [6, 10] was -0.793 ± 0.74. The “promoter activity interaction Z-score” value [6, 11] was 0.878 ± 0.85, the “promoter activity interaction Z-score” value [6, 12] was 1.47 ± 0.72 and the “promoter activity interaction Z-score” value [6, 13] was 0.512 ± 0.0012. For the same compound, the “promoter activity interaction Z-score” value [6, 14] was 0.453 ± 0.65, the “promoter activity interaction Z-score” value [6, 15] was 0.713 ± 0.2 and the “promoter activity interaction Z-score” value [6, 16] was 1.93 ± 0.4. The “promoter activity interaction Z-score” value [6, 17] was 1.26 ± 0.14, the “promoter activity interaction Z-score” value [6, 18] was 0.497 ± 0.4 and the “promoter activity interaction Z-score” value [6, 19] was 1.73 ± 1.4. For the same compound, the “promoter activity interaction Z-score” value [6, 20] was 0.8 ± 2.4, the “promoter activity interaction Z-score” value [6, 21] was 2.44 ± 0.49 and the “promoter activity interaction Z-score” value [6, 22] was 2 ± 0.17.
